Bioassay records: PubChem, several laboratories
BioA inh = BioA (M. tuberculosis) enzyme inhibition | 360,000 compounds, 0.096% hits | purified M. tuberculosis BioA enzyme, plate reader | inhibition, % at 9.99 µM; in the data active means inhibition above about 40%
FBA Mtb inh = inhibits M. tuberculosis FBA enzyme. purified M. tuberculosis FBA, fluorescence read-out. inhibition, % at 1 µM. 360,000 compounds, 2.3% hits. AID 588726;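 further: 0% = vehicle and 100% = reference inhibitor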
Target sequence (P9WQA3 whole entry, looked up): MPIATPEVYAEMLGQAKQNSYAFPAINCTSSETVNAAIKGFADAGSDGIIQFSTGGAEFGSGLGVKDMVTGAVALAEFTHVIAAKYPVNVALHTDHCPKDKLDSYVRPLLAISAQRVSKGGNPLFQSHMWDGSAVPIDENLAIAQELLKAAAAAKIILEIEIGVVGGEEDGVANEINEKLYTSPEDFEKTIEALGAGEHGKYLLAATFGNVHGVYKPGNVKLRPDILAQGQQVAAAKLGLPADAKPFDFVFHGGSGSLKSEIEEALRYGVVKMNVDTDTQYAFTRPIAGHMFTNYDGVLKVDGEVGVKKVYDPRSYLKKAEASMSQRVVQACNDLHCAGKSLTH
GDH-TPI counter-1 = GDH-TPI coupled enzyme inhibition counter-screen; GDH-TPI coupled enzyme counterscreen, NADH absorbance; inhibition, % at 4.8 µM; 360,000 compounds, 1.2% hits; AID 588335; in the data active means inhibition above about 30%;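 further: 0% = DMSO wells and 100% = wells lacking the enzyme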
3CLpro inhibitor = SARS-CoV 3CLpro protease inhibition; P0C6X7; recombinant SARS-CoV 3CLpro, quenched FRET peptide cleavage; inhibition, % at 6 µM; 290,000 compounds, 0.14% hits; in the data active means inhibition above about 12%
FadD28 FP inh = M. tuberculosis FadD28 bisubstrate binding inhibition; FadD28 bisubstrate probe binding, fluorescence polarization; inhibition, % at 12.5 µM; 360,000 compounds, 0.22% hits; in the data active means inhibition above about 8.5%, passing the limit was not always enough
Mtb FBA inh conf = confirmation of M. tuberculosis fructose-bisphosphate aldolase inhibitors; 5,600 compounds, 78% hits; inhibition, % at 1 µM; purified M. tuberculosis FBA, fluorescence read-out; shares compounds with FBA Mtb inh;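 further: 0% = vehicle wells and 100% = reference inhibitor wells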
GDH-TPI counter-2 = inhibits GDH-TPI coupling enzymes, flagging Mtb FBA hits | shares compounds with FBA Mtb inh | GDH-TPI coupled enzyme counterscreen, fluorescence | inhibition, % at 1 µM | 5,600 compounds, 81% hits; in the data active means inhibition above about 10%
GDH-TPI DR = inhibits GDH-TPI coupling enzymes in dose response; shares compounds with FBA Mtb inh; GDH-TPI coupled enzyme assay, fluorescence, artifact counterscreen; IC50, µM; 170 compounds, 79% hits; AID 652145; call rule not given here
* = called active by the depositor; x = no result given; + = active, no number. Sampled rows, rich in hits. Any-hit rate of the full collection: about 3.1%. Unless noted, no stated cut-off is given here; in the data, active means inhibition above about 27%; inactive means the rest.

SMILES | BioA inh | FBA Mtb inh | GDH-TPI counter-1 | 3CLpro inhibitor | FadD28 FP inh | Mtb FBA inh conf | GDH-TPI counter-2 | others
C[C@@H]1CN([C@H](C)CO)S(=O)(=O)c2ccc(-c3ccncc3)cc2O[C@@H]1CN(C)CC1CC1 | 1.5 | x | x | x | x | x | x
COc1cccc(N2CC(O)=C(c3nc4ccccc4c(=O)[nH]3)C2=N)c1 | -0.1 | 77.4* | 33.3* | -4.4 | -2.3 | 51.0* | 50.2*
Cc1c(C)c2ccc(OCC(=O)N3CC[C@@]4(O)CCCC[C@H]4C3)c(C)c2oc1=O | 21.7 | 36.2* | 3.9 | -6.9 | -1.1 | 104.2* | 92.2*
COc1ccc(C(C(=O)NCC2CCCO2)N(C(=O)c2snc(C(N)=O)c2N)c2ccccc2C)cc1OC (configuration not stated) | -0.8 | 49.8* | 14.1 | -2.5 | -0.4 | 168.1* | +
CN1CCN(C(=O)C2Cc3c(-c4ccc5c(c4)OCO5)ccnc3O2)CC1 (configuration not stated) | 0.3 | 40.2* | 7.3 | x | 0.2 | 18.0 | 6.3 | GDH-TPI DR=3.08*
C=CCN(CC=C)Cc1c(O)ccc2c1oc(=O)c1ccccc12 | 6.6 | 2.6 | 13.0 | -1.9 | -1.0 | x | x
C=C(C)COc1ccc2c(CC)cc(=O)oc2c1 | x | 39.9* | 0.7 | 2.7 | -4.8 | 84.8* | 69.1*
CC(C)CC#Cc1cnc2c(c1)C(=O)N([C@H](C)CO)C[C@@H](C)[C@H](CN(C)S(=O)(=O)c1cn(C)cn1)O2 | 0.8 | x | x | x | x | x | x
CC(C)C(=O)OCC(=O)Nc1ccc(N=Nc2ccccc2)cc1 | -1.6 | -1.4 | 25.6 | -1.9 | 1.6 | x | x
O=C(N/N=C/c1ccncc1)c1cc2ccccc2o1 | x | -2.6 | 29.3 | -2.4 | -7.3 | x | x
CNC[C@@H]1OCCCC[C@H](C)Oc2ccc(NC(=O)Nc3ccccc3)cc2C(=O)N([C@@H](C)CO)C[C@@H]1C | -0.6 | x | x | x | x | x | x
CO[C@@H]1CN(C)C(=O)c2cc(NC(=O)C3CCC3)ccc2OC[C@@H](C)N(Cc2ccncc2)C[C@H]1C | -1.8 | x | x | x | x | x | x
NC(=O)C[C@H]1NC(=O)[C@H](CCC(=O)O)NC(=O)c2cc([N+](=O)[O-])cc(I)c2NCCC[C@@H](C(N)=O)NC1=O | -0.9 | -4.5 | 13.0 | 1.6 | -1.4 | x | x
Nc1ccccc1C(=O)NCc1ccc(Cl)cc1 | 0.2 | 49.4* | 11.1 | -0.1 | 0.3 | 160.5* | 139.0*
O=C(Nc1ccc2c(c1)OCO2)C1Cc2c(-c3ccncc3)ccnc2O1 (configuration not stated) | -1.4 | 0.1 | 14.2 | x | -0.7 | x | x
C/C(=N\Nc1nc(-c2cc(C)ccc2C)cs1)c1cc2c(ccc3ccccc32)oc1=O | x | 28.7* | 12.2 | -3.3 | -2.3 | 69.3* | 42.8*
Cc1nc2c(c(=O)n1CCC(C)C)c1nc3ccccc3nc1n2CC1CCCO1 (configuration not stated) | -0.7 | 19.0 | 4.6 | -4.0 | -1.0 | x | x
CC(=O)Oc1ccc(C(=O)Nc2ccc3c(c2)C(=O)N(CCC(=O)O)C3=O)cc1 | 0.4 | 47.3* | 22.6 | 0.4 | -3.6 | 131.6* | 110.0*
COc1ccc(-c2c(C)oc3c(CN4CCCCC4C)c(O)ccc3c2=O)cc1OC (configuration not stated) | 3.5 | 41.8* | 34.1* | 2.2 | 0.2 | -1.5 | -6.3
CCOc1cc(-c2c(C#N)c(N)nc3c2CCc2ccccc2-3)ccc1O | x | 6.0 | 7.0 | 3.7 | -7.4 | x | x
Cc1ccc2nc(-c3ccc(NC(=O)CN4C(=O)c5ccccc5C4=O)cc3)sc2c1 | -1.2 | 34.2* | 8.7 | 0.8 | -2.4 | -6.0 | -6.5
COP(=O)(OC)c1nc(-c2ccccc2)oc1N1CCOCC1 | x | 88.8* | -3.3 | 3.6 | -2.3 | 82.9* | 55.5*
C[C@@H]1CN([C@H](C)CO)C(=O)Cc2cc(N(C)C)ccc2O[C@H]1CN(C)Cc1ccncc1 | -1.6 | x | x | x | x | x | x
Oc1ccc(-c2nc3ccccc3s2)cc1 | x | 94.4* | 12.1 | 1.4 | -2.2 | 75.4* | 63.2*
O=C(O)c1ccccc1O | 0.9 | 46.4* | 12.1 | -5.4 | -0.4 | 7.2 | -2.6
SMILES | BioA inh | FBA Mtb inh | GDH-TPI counter-1 | 3CLpro inhibitor | FadD28 FP inh | Mtb FBA inh conf | GDH-TPI counter-2 | others
Cc1cc(Oc2ccc(C(F)(F)F)cc2[N+](=O)[O-])c2c3c(c(=O)oc2c1)CCC3 | 0.1 | 0.6 | 4.7 | -3.4 | 0.9 | x | x
Cc1cc(OC(C)C(=O)NCc2ccccn2)c2c(C)cc(=O)oc2c1 (configuration not stated) | -3.1 | 103.3* | 9.4 | -1.5 | -0.7 | 1.4 | -4.5
C[C@H](CO)N1C[C@H](C)[C@H](CN(C)S(=O)(=O)c2ccc(Cl)cc2)Oc2c(NS(=O)(=O)c3cn(C)cn3)cccc2C1=O | 0.9 | x | x | x | x | x | x
O=C(COc1ccc2ccc(=O)oc2c1)OCc1ccccc1 | x | 11.3 | 7.2 | 1.8 | -2.8 | x | x
COc1ccc(C2=NN(c3ccccc3)C(c3cn(CCC(=O)O)nc3-c3ccccc3)C2)cc1 (configuration not stated) | x | 107.8* | 9.5 | 4.6 | 1.8 | 22.9 | 19.0*
Cc1ccccc1NC(=O)Cn1c(C)nc2ccc(N)cc2c1=O | -0.7 | 60.8* | 10.0 | -4.6 | -3.1 | 16.8 | -0.1 | GDH-TPI DR=2.8*
COc1cccc(S(=O)(=O)N2C[C@@H](O)COC[C@@H]3O[C@@H](CC(=O)N4CCCCC4)CC[C@H]32)c1 | -0.5 | x | x | x | x | x | x
O=C(CCCCCN1C(=O)c2cccc3cccc(c23)C1=O)NCCO | x | 35.7* | 6.3 | 3.4 | -1.7 | 89.7* | 74.0*
CCOc1ccc(NC(=S)Nc2cccc3ccccc23)cc1 | -1.8 | 57.8* | -1.7 | 3.4 | -0.1 | 82.0* | 72.9*
Cc1ccc(S(=O)(=O)Nc2ccccc2C(=O)Nc2ccc(S(=O)(=O)Nc3nccc(C)n3)cc2)cc1 | x | 66.2* | 8.6 | 3.4 | -2.5 | 35.0* | 20.2*
Cc1ccc(S(=O)(=O)N(C)C[C@@H]2Oc3ccc(NC(=O)Cn4cnnn4)cc3C(=O)N([C@@H](C)CO)C[C@@H]2C)cc1 | 4.6 | x | x | x | x | x | x
COC(=O)Cc1ccc(OCc2ccc(Cl)nc2)cc1 | -0.6 | 53.3* | -5.0 | -4.8 | -1.4 | 147.9* | 102.3*
CCN1CCN(c2cc3c(nn2)Oc2ccccc2N3C)CC1 | x | 73.3* | 8.3 | -7.7 | 0.0 | 4.9 | -5.2
Cc1nc(N2CCN(C(=O)c3ccco3)CC2)c(C#N)c2c1CCCC2 | -0.5 | 37.9* | 11.3 | 1.8 | -0.7 | 97.8* | 83.1*
C[C@@H]1CN([C@H](C)CO)C(=O)c2cccc(NC(=O)Nc3ccc(C(F)(F)F)cc3)c2O[C@@H]1CN(C)S(=O)(=O)c1ccc(F)cc1 | 7.5 | x | x | x | x | x | x
